From PubChem BioAssay (Tox21)
Several values for one entry are separate records, joined by “and”; a condition that tells them apart may be missing. Equal values may be shown once. Inconclusive results are not listed. Entries that show only a call come without a potency. A number with no mark means an inactive call. Activity calls are given as the source filed them. Calls follow the shape of the dose curve; as a rule, active = well fitted inhibition curve with a large enough effect in the signal ratio in the repeat runs (not every such curve was filed as active); inconclusive = weak or mixed curves, or effect the other way; inactive = no such curve, though single readings can be large or run the other way; the % refers to the signal ratio.

Biological target: Glucocorticoid receptor (Homo sapiens) (UniProt P04150)
Sequence (P04150 whole entry, looked up): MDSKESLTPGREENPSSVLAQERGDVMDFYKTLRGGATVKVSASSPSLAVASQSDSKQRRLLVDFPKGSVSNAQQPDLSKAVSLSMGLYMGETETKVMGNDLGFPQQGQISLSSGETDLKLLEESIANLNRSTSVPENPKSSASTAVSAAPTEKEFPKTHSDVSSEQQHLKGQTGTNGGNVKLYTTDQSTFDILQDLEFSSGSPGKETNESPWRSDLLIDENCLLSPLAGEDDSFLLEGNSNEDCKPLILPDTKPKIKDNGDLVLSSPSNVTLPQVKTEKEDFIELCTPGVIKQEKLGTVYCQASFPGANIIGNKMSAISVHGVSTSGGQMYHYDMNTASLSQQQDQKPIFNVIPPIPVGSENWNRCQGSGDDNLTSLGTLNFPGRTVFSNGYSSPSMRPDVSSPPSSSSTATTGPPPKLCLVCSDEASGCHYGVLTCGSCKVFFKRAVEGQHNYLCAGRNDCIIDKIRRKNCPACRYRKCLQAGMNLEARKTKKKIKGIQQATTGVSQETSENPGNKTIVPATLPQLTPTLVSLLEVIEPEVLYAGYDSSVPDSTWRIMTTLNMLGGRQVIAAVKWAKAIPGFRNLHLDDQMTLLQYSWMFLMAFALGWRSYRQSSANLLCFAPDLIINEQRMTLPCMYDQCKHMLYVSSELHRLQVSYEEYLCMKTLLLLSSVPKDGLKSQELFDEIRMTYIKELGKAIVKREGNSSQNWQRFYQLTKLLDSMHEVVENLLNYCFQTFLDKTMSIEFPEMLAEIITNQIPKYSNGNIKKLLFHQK
Test: qHTS assay to identify small molecule antagonists of the glucocorticoid receptor (GR) signaling pathway (AID 720692)
Conditions: GR-bla HeLa, beta-lactamase FRET ratio, dexamethasone-stimulated, 18 h; series mostly up to 58.5 µM; activity change, negative = inhibition: at the top concentration
Text: U.S. Tox21 Program National Center for Advancing Translational Sciences [NCATS] NIH Chemical Genomics Center [NCGC] U.S. Environmental Protection Agency [EPA] National Institutes of Environmental Health Sciences [NIEHS] National Toxicology Program [NTP] U.S. Food and Drug Administration [FDA] Tox21 Assay Overview: The Glucocorticoid receptor (GR) is one of the members of the nuclear receptor family of ligand-dependent transcription factors. GR plays a critical role in carbohydrate, protein and lipid metabolisms and programmed cell death. CellSensor GR-bla HeLa cell line (Invitrogen) contains a beta-lactamase reporter gene under the control of the glucocorticoid response element stably integrated into HeLa cells, a cervical cancer cell line that expresses glucocorticoid receptor. The activation of the reporter gene under culture conditions can be detected by fluorescence intensity. This cell line has been used to screen the Tox21 10K compound library and to identify the compounds that inhibit the GR signaling.
Tox21 Assay Protocol Summary: The GR-bla HeLa cells were dispensed at 1500 cells/5 ul/well in 1536-well black wall/clear bottom plates using a Multidrop Combi (ThermoFisher Scientific, Waltham, MA) dispenser. After the assay plates were incubated at a 37 C/5% CO2 incubator for 4 hours, 23 nL of compounds dissolved in DMSO, positive controls or DMSO only was transferred to the assay plate by a pintool station (Kalypsys, San Diego, CA), followed by addition of 1 uL of dexamethasone (5 nM, final concentration in the well). The plates were incubated at 37 C for 18 hours. After 1 uL of LiveBLAzerTM B/G FRET substrate was added using a Flying Reagent Dispenser (Aurora Discovery, San Diego, CA), the plates were incubated at room temperature for 2 hours, and fluorescence intensity was measured by an Envision plate reader (PerkinElmer, Shelton, CT).
Potency is read from the fitted curve at half-maximal effect.

Structure (SMILES) | activity change, negative = inhibition | Potency
C=C(C#N)C(=O)OCC | 3.13% | –
CCOC(=O)[C@H](CCc1ccccc1)N[C@@H](C)C(=O)N1Cc2ccccc2C[C@H]1C(=O)O | – | inactive
O=C1O[C@H](CO)[C@@H](O)[C@H](O)[C@H]1O | 5.08% | –
C=C(C)C(=O)OCCCCCC | -0.425% | –
CCCCNC(N)=O | – | inactive
Cc1cc(=O)[nH]c(C(C)C)n1 | – | inactive
ClC1=C(Cl)C(Cl)(Cl)C(Cl)=C1Cl | – | 13.8 µM (active)
C=C1C2CCC(C2)C1(C)C (stereo not given) | – | inactive
CS(=O)(=O)c1ccc([C@@H](O)[C@@H](CO)NC(=O)C(Cl)Cl)cc1 | – | inactive
CCCCCCCCCC(=O)O | -19.6% [at 78.9 µM] | –
O=C(Cl)c1c(Cl)c(Cl)c(C(=O)Cl)c(Cl)c1Cl | 9.46% | –
C[C@@H]1O[C@@H](OC[C@H]2O[C@@H](Oc3c(-c4ccc(O)c(O)c4)oc4cc(O)cc(O)c4c3=O)[C@H](O)[C@@H](O)[C@@H]2O)[C@H](O)[C@H](O)[C@H]1O | – | inactive
CCCCCCCCCCC=CC1CC(=O)OC1=O (stereo not given) | – | 15.6 µM (active) and 49 µM (active)
Cn1c([N+](=O)[O-])cnc1COC(N)=O | -1.49% | –
OCC#CCO | -0.922% [at 78.9 µM] | –
Cc1ccc(C)c(C)c1 | 3.37% [at 78.9 µM] | –
NC(=O)/N=N/C(N)=O | – | inactive
NCCNCCNCCNCCN | – | inactive
Oc1ccc2ccccc2c1 | -8.48% [at 78.9 µM] | –
CCOC(=O)C1OC1c1ccccc1 (stereo not given) | – | inactive

Structure (SMILES) | activity change, negative = inhibition | Potency
O=S(=O)(O)c1cc(S(=O)(=O)O)c2c(N=Nc3ccccc3)c(O)ccc2c1 | -9.55% [at 78.9 µM] | –
CC1=C(CC(=O)O)c2cc(F)ccc2/C1=C\c1ccc(S(C)=O)cc1 (stereo not given) | -8.4% | –
C=C(C)C(=O)OCC(CC)(COC(=O)C(=C)C)COC(=O)C(=C)C | – | inactive
CC(=O)[C@@]1(O)CC[C@H]2[C@@H]3CCC4=CC(=O)CC[C@]4(C)[C@H]3CC[C@@]21C | – | 1.07 µM (active) and 275 nM (active)
Cc1ccc(C(=O)O)o1 | – | inactive
NCc1cccc(CN)c1 | – | inactive
O=C(O)c1ccc([N+](=O)[O-])cc1 | – | inactive
OCC1CCCO1 (stereo not given) | – | inactive
Cc1cc(NS(=O)(=O)c2ccc(N)cc2)no1 | 0.563% | –
Clc1cc(Cl)c(Cl)cc1Cl | – | inactive
CC(C)(C)C1CCC(O)CC1 (stereo not given) | – | inactive
OCCOCCOCCOCCO | – | inactive
CCCCCC/C=C/CCCCCCCC(=O)O | – | inactive
O=C1N=C(O)CN1/N=C/c1ccc(-c2ccc([N+](=O)[O-])cc2)o1 | – | inactive
O=S(=O)(O)CCS | – | inactive
CCCCC(CC)COC(=O)CCCCCCCC(=O)OCC(CC)CCCC (stereo not given) | – | inactive
CCCCCCCCC | – | inactive
O=C1CCCCC1 | – | inactive
Nc1nc2ncc(CNc3ccc(C(=O)N[C@@H](CCC(=O)O)C(=O)O)cc3)nc2c(=O)[nH]1 | – | inactive
CCCCC(CC)COC(C)=O (stereo not given) | – | inactive
